About 14,000 (4.5%) of roughly 310,000 compounds showed an effect of 50% or more. Effects have a minus sign here. The entries come from a sample that favours strong results as a whole.
target: human ether-à-go-go-related gene (hERG) potassium channel (human, UniProt Q12809); experiment: primary screen, population patch clamp on CHO cells stably expressing hERG; higher = less effect of the substance
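Also: peak tail current of the secondary pulse compared with the same well before compound.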

Chain of human ether-à-go-go-related gene (hERG) potassium channel (Q12809 whole entry, looked up): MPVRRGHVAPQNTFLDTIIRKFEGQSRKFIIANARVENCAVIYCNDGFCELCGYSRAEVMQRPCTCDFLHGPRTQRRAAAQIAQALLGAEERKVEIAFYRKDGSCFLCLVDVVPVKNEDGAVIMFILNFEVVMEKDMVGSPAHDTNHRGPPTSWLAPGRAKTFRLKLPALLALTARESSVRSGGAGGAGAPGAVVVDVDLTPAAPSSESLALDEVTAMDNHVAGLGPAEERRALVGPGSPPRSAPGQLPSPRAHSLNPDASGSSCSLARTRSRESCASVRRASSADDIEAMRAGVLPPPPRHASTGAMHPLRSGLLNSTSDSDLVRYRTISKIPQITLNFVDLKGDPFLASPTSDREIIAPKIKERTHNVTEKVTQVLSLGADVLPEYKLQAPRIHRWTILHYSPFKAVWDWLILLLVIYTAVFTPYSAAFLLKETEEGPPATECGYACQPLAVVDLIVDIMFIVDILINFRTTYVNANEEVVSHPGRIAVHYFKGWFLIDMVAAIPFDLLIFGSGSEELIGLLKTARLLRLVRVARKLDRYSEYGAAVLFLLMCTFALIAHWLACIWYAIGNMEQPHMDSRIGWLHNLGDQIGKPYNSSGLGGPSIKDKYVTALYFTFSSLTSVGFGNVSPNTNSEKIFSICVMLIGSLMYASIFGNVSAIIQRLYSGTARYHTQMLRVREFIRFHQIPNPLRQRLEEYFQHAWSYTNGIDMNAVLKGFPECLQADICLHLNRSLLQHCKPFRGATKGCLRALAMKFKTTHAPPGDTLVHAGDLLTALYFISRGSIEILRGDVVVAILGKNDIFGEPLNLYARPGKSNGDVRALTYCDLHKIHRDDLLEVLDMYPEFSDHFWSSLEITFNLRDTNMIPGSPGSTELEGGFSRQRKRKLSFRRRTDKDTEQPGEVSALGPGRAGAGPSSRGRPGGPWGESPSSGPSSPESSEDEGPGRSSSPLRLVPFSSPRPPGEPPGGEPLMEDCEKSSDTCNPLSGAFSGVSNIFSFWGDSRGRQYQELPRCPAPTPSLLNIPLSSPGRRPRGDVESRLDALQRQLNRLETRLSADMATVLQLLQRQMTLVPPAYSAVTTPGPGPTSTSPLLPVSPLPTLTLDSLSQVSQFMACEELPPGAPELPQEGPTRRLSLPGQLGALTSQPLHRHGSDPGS

Structure (SMILES)	hERG current change (%, negative = inhibition) at 10uM [%]
COc1cc(OC)cc(C(=O)NCCSc2c[nH]c3ccccc23)c1	-17.1
O=c1c2ccccc2nc(-c2ccoc2)n1CCc1ccccc1	-3.87
Clc1ccc2nc(N3CCNCC3)nc(-c3ccccc3)c2c1	-59.1
COc1ccc(C2=NN(C(=O)COC(=O)c3ccc(NC(=O)CC#N)cc3)C(c3ccco3)C2)cc1 (centres unmarked)	5.24
COC(=O)c1ccc(S(=O)(=O)NCc2ccco2)o1	6.1
CC(C)c1onc(C(=O)N2CCN(C(c3ccccc3)c3ccccc3)CC2)c1[N+](=O)[O-]	13.6
CN1CCN(c2ccc(NC(=O)c3ccc(-c4ccccc4F)o3)cc2)CC1	-70
CC(=O)Nc1ccc(NC(=O)C2CCCN(c3nnc(-n4cccc4)s3)C2)cc1 (centres unmarked)	7.44
Cc1ccc(S(=O)(=O)N(CC(=O)NCc2ccncc2)Cc2ccccc2F)cc1	-78.6
CCOc1cccc(=O)c2c(C)n(C)c(C)c12	-4.1
CN(C)CC1CCCCC1OC(=O)/C=C/c1ccc(Cl)cc1Cl.Cl (centres unmarked)	-32.4
CCOC(=O)N1CCN(C(=O)c2cc3c(-c4cccc(OC)c4)nn(C)c3s2)CC1	-35.6
O=C(NNC(=O)c1cc(-c2ccco2)nc2ccccc12)c1ccccc1	-3.05
CCCN(CCC)CCCNC(=O)c1cc2cc3ccc(OC)cc3nc2o1	-52.8
Cc1nc2cc(NC(=O)Nc3cccc4ccccc34)ccc2n1C	2.53
COc1ccc(CN2CN(c3ccc(Cl)cc3)C(=O)N(n3cnnc3)C2)cc1	-38.6
CCNc1oc(-c2cccc3ccccc23)nc1C#N	15.7
O=C1CC(Sc2nnc(-c3ccccc3)o2)C(=O)N1c1ccccc1 (centres unmarked)	3.12
O=C(CN1CCOCC1)Nc1c(Cl)cc(Cl)cc1Cl	-2.17
O=C(COC(=O)c1cc([N+](=O)[O-])ccc1N1CCOCC1)c1ccccc1	-20.1
CCc1nc(Nc2ccccc2)c2nnn(Cc3ccccc3)c2n1	8.23
CN(CC(=O)NCc1ccccc1)Cc1ccc(Cl)cc1	-22.9
CN(Cc1ccccc1)C(=O)CN1C(=O)NC2(CCCCCCC2)C1=O	-11.7
CC1CCN(C(=O)CN2C(=O)C(=O)N(C(C)C)C2=O)c2ccccc2S1 (centres unmarked)	-4.64

Structure (SMILES)	hERG current change (%, negative = inhibition) at 10uM [%]
COc1ccc(C(=O)Nc2c3c(nn2-c2ccc([N+](=O)[O-])cc2)CS(=O)(=O)C3)cc1	-9.85
CCOC(=O)N1CCN(Cc2nc3c(c(=O)[nH]c(=O)n3C)n2CCCc2ccccc2)CC1	-37.5
CCOc1ccc(N2C(=O)CC(NCCc3c[nH]c4ccccc34)C2=O)cc1 (centres unmarked)	1.45
CCOc1ccc(OCCCCNCCN)cc1.O=C(O)C(=O)O	5.79
Cc1ccc(SCC(=O)Nc2ccc(F)cc2[N+](=O)[O-])cc1C	11.7
CCCCCCCC(=O)Nc1cc(C(=O)NCc2ccc(C)cc2)ccc1N1CCC2(CC1)CC(c1cccc(Br)c1)=NO2	2.8
Cc1ccccc1C(=O)N1CCC(C(=O)Nc2ccc3c(c2)OCCO3)CC1	5.7
COc1cccc(Nc2ncnc3onc(-c4ccccc4OC)c23)c1	-4.9
CCN(CC(=O)N1CCN(C)CC1)S(=O)(=O)c1ccc(Cl)cc1	-5.94
CCOc1cc(-c2cc(N)n[nH]2)cc(OCC)c1OCC	14.6
COc1ccc(OCCOC(=O)c2nc3nccc(C)n3n2)cc1	-3.15
CCCCNc1nc2ccccc2n1CC(=O)Nc1ccc2c(c1)OCCO2	-10.2
CCOC(=O)N1CCN(C(=O)CSCC(=O)Nc2nc(-c3ccc(C)cc3)cs2)CC1	-14.1
COc1ccc(CNC(=O)CCc2ccc(S(=O)(=O)N3CCCCCC3)cc2)cc1	-54.9
CCOCCCN(C)C1CCN(C(=O)c2oc3ccccc3c2NC(=O)c2ccc(F)cc2)CC1	-77.5
O=C(COC(=O)CC1CCCC1)Nc1cccc(F)c1	-1.79
Cc1ccccc1CC1(CO)CCCN(C(=O)Cc2c(F)ccc(F)c2F)C1 (centres unmarked)	-0.736
CCOC(=O)c1ccc(NC(=O)COc2ccccc2CNC2CCCC2)cc1.Cl	-78.1
CN(C)c1ccc(CNC(=O)CCNS(=O)(=O)c2cc(Br)cnc2N)cc1	12
COc1ccc(NC(=O)c2cc(S(=O)(=O)NCC3COc4ccccc4O3)ccc2F)cc1 (centres unmarked)	-19.1
O=[N+]([O-])c1cc([N+](=O)[O-])c2nonc2c1Nc1ccc(O)cc1	-56.9
COc1ccc(-c2csc(NC(=O)C3CCN(C(=O)c4ccc(F)cc4)CC3)n2)cc1OC	-13.8
COc1ccc(Oc2coc3cc(OC(=O)N4CCOCC4)ccc3c2=O)cc1	-25.3

From article PMC4336329 (PLoS ONE, 2015)
